# Source: PubChem
# AmpC no deterg = inhibitors of E. coli AmpC beta-lactamase without detergent; P00811; AmpC nitrocefin hydrolysis, absorbance 480 nm, 0.0001% Triton; Potency, µM (titrated, usually from 57.1 µM), for the others: at the top dose activity change, negative = inhibition, hits mostly inhibitors; actives 0.52% (n = 330,000); AID 485341;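 also: potency is read from the fitted curve at half-maximal effect; plate controls were no compound for no effect and no enzyme for full effect; nearly all actives have a fitted effect of over 20% in size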
# Target sequence (P00811 whole entry, looked up): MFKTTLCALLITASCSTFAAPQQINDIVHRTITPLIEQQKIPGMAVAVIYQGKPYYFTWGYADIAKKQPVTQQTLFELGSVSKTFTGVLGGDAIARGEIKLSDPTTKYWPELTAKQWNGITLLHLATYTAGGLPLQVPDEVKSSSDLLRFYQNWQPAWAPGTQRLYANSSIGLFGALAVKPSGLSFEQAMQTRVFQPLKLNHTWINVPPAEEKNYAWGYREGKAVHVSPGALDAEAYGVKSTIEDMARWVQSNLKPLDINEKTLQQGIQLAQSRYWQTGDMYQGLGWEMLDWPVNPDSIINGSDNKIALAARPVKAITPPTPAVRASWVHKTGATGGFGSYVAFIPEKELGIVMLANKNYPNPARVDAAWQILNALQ
#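 20 mM phosphate pH 7.0 + 0.01% (detergent screen) or 0.0001% Triton X-100; 5.3 nM AmpC reagent; cpd preinc 15 min RT; nitrocefin (800 uM stock) to start; A480 q20 s × 4 min; Activity was normalised to no-enzyme and no-compound control wells.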
# SARS PLpro yeast = blocks SARS-CoV papain-like protease in a yeast assay | actives 0.19% (n = 330,000) | S. cerevisiae expressing SARS-CoV PLpro, growth rescue | Potency, µM (doses to about 32.9 µM), for the others: top-dose activity, positive = growth rescue, most hits filed as activators | AID 485353; calls by dose curve; also: potency is read from the fitted curve at half-maximal effect; 0% is about no effect; nearly all actives have a fitted effect of over 55% in size
# AMA1 RON2 block = AMA1-RON2 (P. falciparum) interaction inhibition | AlphaScreen AMA1-biotinylated RON2 peptide binding | Potency, µM (top dose mostly 58.2 µM), without a hit: at the highest dose activity change, negative = inhibition, hits mostly inhibitors | actives 0.2% (n = 360,000) | AID 720542;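 also: potency is read from the fitted curve at half-maximal effect; 0% = vehicle wells and -100% = peptide control; nearly all actives have a fitted effect of over 45% in size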
#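 AMA1 (3D7) with his tag at 25 nM final met compounds first, then biotinylated RON2 peptide at 25 nM; detection used donor plus acceptor beads, 10 µg/mL apiece, read by AlphaScreen after 30 min at room temperature.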
# AmpC detergent = AmpC beta-lactamase inhibition with detergent present; AmpC hydrolysis of nitrocefin, absorbance 480 nm, 0.01% Triton; Potency, µM (top dose mostly 114 µM), inactives show at the top dose activity change, negative = inhibition, most hits filed as inhibitors; actives 0.041% (n = 370,000);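 also: potency is read from the fitted curve at half-maximal effect; 0% = no-compound wells and -100% = no-enzyme wells; nearly all actives have a fitted effect of over 25% in size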
#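 AmpC (5.3 nM in the dispensed reagent) in 20 mM phosphate pH 7.0 with 0.01% (detergent screen) or 0.0001% Triton X-100 was preincubated with compounds for 15 min at room temperature. Nitrocefin was then added from an 800 uM solution, and hydrolysis was followed at 480 nm.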
# Cycloheximide cs = affects cycloheximide protein synthesis inhibition readout, counter-screen. max response, %. cell reporter, cycloheximide protein synthesis inhibition counterscreen. actives 12% (n = 300,000). AID 2314; in the data active = max response mostly above about 13%, no sharp cut-off; inactive = mostly below about 14%; also: read at 38.3 µM for the half of the compounds with a filed dose; 0% is about no effect
# Shiga toxin inh = blocks Shiga toxin action in Vero cells; AID 2315; actives 9.2% (n = 290,000); inhibition, % at 38.7 µM; Vero cells, Shiga toxin protein synthesis inhibition reporter; in the data active = inhibition mostly above about 28%, no sharp cut-off; inactive = mostly below about 43%; also: 0% is about no effect
# The depositor's hits bear a star; ? = inconclusive; . = not tested or not shown; [ ] = dose if it differs, or a comment. The sample as a whole holds a higher share of hits than the screen did. Unless noted, calls follow the shape of the dose curve; as a rule, active = well fitted curve in the direction sought with a large enough effect; inconclusive = small, poorly fitted or top-dose-only effect, or another doubt; inactive = no such curve, though single readings can be large; an effect the other way counts as inactive or inconclusive.
SMILES,AmpC no deterg,SARS PLpro yeast,AMA1 RON2 block,AmpC detergent,Cycloheximide cs,Shiga toxin inh
Oc1ccc(Br)cc1CNc1cnc2ccccc2c1,18µM*,-10%,9%,-3%,2,21
CCN1CCN(c2cc(C)c3cc(NC(=O)c4ccc(Br)o4)ccc3n2)CC1,130%,-3%,-9%,3%,15*,102
Cc1ccc(C(=O)NNC(=O)Cc2ccccc2)cc1,-33%,4%,4%,?,28*,75
COc1ccc(NC(=O)CSc2nc3ccccc3c3nc4ccccc4n23)cc1,-7%,-3%,1%,-4%,-1,-12
CC1(c2ccccc2)C(C#N)C(=O)NC(=O)C1C#N (centres undefined),.,.,28%,.,.,.
O=C(CSc1nnc(-c2ccccc2Br)o1)Nc1cccc2ccccc12,-44%,0%,1%,7%,0,1
COc1ccccc1N1CCN(C(c2ccc(Cl)cc2)c2nnc(-c3cccc(F)c3)o2)CC1 (centres undefined),.,.,.,1%,.,.
CN(C)c1ccc(CNC(=O)CCC(=O)N2Cc3ccccc3Oc3ncccc32)cc1,.,.,.,2%,.,.
Cc1cccc(NC(=O)c2ccc(NCCO)c([N+](=O)[O-])c2)n1,-20%,3%,-5%,1%,30*,53*
COc1ccc(C(=O)Nc2nnc(-c3ccccc3)s2)cc1,-5%,2%,3%,-2%,12,4
COc1ccc(CCNC(=O)COC(=O)C2=NNC(=O)CC2)cc1,.,.,-9%,.,.,.
Cc1ccn2c(Nc3ccc4c(c3)OCO4)c(-c3ccc(C)o3)nc2c1,.,.,.,1%,.,.
CC12CCC(=O)N1C(C(=O)NNC(=O)COc1ccccc1Cl)CS2 (centres undefined),-14%,2%,125%,-2%,.,.
CNC(=S)N(CCc1c(C)[nH]c2ccc(C)cc12)Cc1cccs1,-2%,1%,-18%,4%,-5,-8
O=C(CSc1nnc(-c2csc3c2CCCC3)o1)Nc1ccccc1,-19%,-7%,56%,?,58*,55*
COC(=O)c1ccc(-c2noc(CN3C[C@H]4CC[C@H]3C4)n2)cc1,0%,-2%,-6%,-10%,19*,21
Cc1cc(OCC(=O)N2CCOCC2)ccc1[N+](=O)[O-],-3%,0%,-10%,-5%,25*,58*
Cc1ccc(OCc2cc(C(=O)N(C)Cc3cnn(C)c3)no2)cc1C,.,.,-4%,.,.,.
CSc1nnc2c(n1)c(C)nn2-c1cccc(C)c1,-42%,-8%,-30%,?,20*,36*
CCCc1[nH]n(-c2nc3ccccc3s2)c(=O)c1C=NCCCOC,42%,-1%,-10%,-2%,22,37
CC(C)N(C(=O)Cn1cc(S(=O)(=O)CC(=O)NCc2ccc(F)cc2)c2ccccc21)C(C)C,82%,?,0%,5%,-5,-7
CN1CCC(=NNC(=O)C(=O)Nc2ccccc2)CC1,-22%,-3%,67%,-12%,24*,25*
COc1ccc(OC)c(NC(=O)c2cccn2-c2nnc(N3CCCCC3)s2)c1,.,.,.,0%,.,.
O=C(COc1ccc2ccccc2c1)N1CCN(c2ccccc2)CC1,-14%,-1%,1%,0%,.,.
CCCCc1nc(N2CCN(C(=O)c3ccco3)CC2)c(C#N)c2c1CCCC2,18%,-8%,-14%,-1%,21*,63*
SMILES,AmpC no deterg,SARS PLpro yeast,AMA1 RON2 block,AmpC detergent,Cycloheximide cs,Shiga toxin inh
O=C(COc1ccc2ccccc2c1)NCCNC(=O)COc1ccc2ccccc2c1,-2%,11%,-5%,1%,11,-5
CCOc1ccc(NS(=O)(=O)c2ccc3c(c2)CCCN3C(=O)C2CCC2)cc1,.,.,.,-2%,.,.
Cc1nc2ccccc2c(=O)n1Nc1cccc(Cl)c1,35%,26%,26%,0%,-5,20
Cc1[nH]c2ccc(C(=O)N3CCCCC3)cc2c1C,-21%,-1%,-17%,2%,39*,107*
O=C(Oc1ccc(-c2cn3c(n2)SCC3)cc1)c1ccccc1,-29%,-5%,29%,4%,12*,11
COc1ccc(/C=C2/CCOC2=O)cc1,-8%,2%,-1%,-14%,18*,-2
CCc1ccc(NC(=O)C(=O)NCC2CCCN2S(=O)(=O)c2ccccc2)cc1 (centres undefined),-10%,-1%,-9%,-11%,.,.
CCOC(=O)c1ccc(NC(=O)C2CCN(S(=O)(=O)c3ccc(C)cc3)CC2)cc1,.,.,.,3%,.,.
O=C(COc1ccc(Cl)cc1Br)NCC(c1ccco1)N1CCCC1 (centres undefined),105%,3%,-7%,?,.,.
Cc1nnc(CN(C)C(=O)c2cc(COc3ccc(C)c(C)c3)on2)o1,72%,1%,2%,-5%,36*,44
CN1CCC(=O)N([C@H](CSc2ccccc2)Cc2ccccc2)CC1,46%,7%,1%,-11%,-2,-1
CCOc1cc(C2C3=C(CCCC3=O)Nc3nc(C(=O)OC)nn32)ccc1OC (centres undefined),-18%,-3%,7%,-11%,-1,13
COc1ccc(Nc2ncc(C#N)c(N)n2)c(OC)c1,-6%,-2%,-8%,2%,20*,70*
COCC1CCCN(C(=O)c2cc(COc3cncc(Cl)c3)on2)C1 (centres undefined),10%,-2%,-5%,-13%,41*,101*
O=C(CN1c2cccc3cccc(c23)S1(=O)=O)NCCc1ccccc1,-23%,?,-12%[11.6 µM],.,.,.
CCOC(=O)C1CCCN(C/C=C/c2ccccc2[N+](=O)[O-])C1 (centres undefined),1%,8%,-22%,6%,-2,-6
COc1ccccc1-n1cnc2cc(C(=O)N3CCOCC3)ccc21,3%,4%,0%,-7%,25*,41*
CCOC(=O)c1c(-c2ccc(C)cc2)csc1NC(=O)CCN1CCOCC1,240%,-45%,-20%,1%,-2,-3
CC(=O)/C(C#N)=C1\NC(=O)C(Cc2ccc(C)c(Cl)c2)S1 (centres undefined),-35%,1%,7%,0%,16*,25
CC(C)(C)c1ccc(-c2ncccc2O)cc1,-18%,-5%,-10%,3%,32*,69*
CN(c1cccc(NC(=O)Nc2cccc(Cl)c2)c1)S(C)(=O)=O,-22%,1%,-3%,-7%,37*,94*
N#C/C(=C/c1ccc2c(c1)OCO2)C(=O)Nc1ccc(O)cc1,-14%,-1%,-9%,1%,49*,54
